From PubChem BioAssay (Tox21) come the findings set out here.

Records with an inconclusive call do not appear. A call without a number means that no potency is given here. Active and inactive are the calls of the source. The call rests on the fitted dose curve; in most records, active means well fitted inhibition curve with a large enough effect in the repeat runs; inconclusive means weak or mixed curves; inactive means no such curve, though single readings can be large or run the other way.
Potency means the concentration at half of the fitted maximal effect.

The nature of the test: qHTS assay to identify small molecule antagonists of the estrogen related receptor (ERR) signaling pathway (AID 1224819; further: nearly all actives have a fitted effect of over 50% in size). Particulars: ERR reporter cell line, luciferase inhibition; series mostly up to 46.1 µM. In a few lines:
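Luminescence readout (One-Glo, 30 min, RT) of ERR cell line after 18 h compound exposure at 37 C; cells seeded 2,000/well, pre-incubated 6 h, compounds pinned from DMSO stocks.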
(In general: qHTS replaces the single test concentration by a dilution series.)
As to `CC(N)(Cc1ccc(O)cc1)C(=O)O` (stereo not drawn), the Potency entry is “inactive”. For the molecule `NC/C=C\C(=O)O`, the Potency result was “inactive”. As for `Fc1ccc(C(OCCCc2cnc[nH]2)c2ccc(F)cc2)cc1`, the Potency was 13.9 µM (active).

For `COCc1nc2c([nH]1)c(=O)n(C)c(=O)n2CC(C)C`, the Potency result is “inactive”. Next, `O=C(/C=C/c1ccc(O)c(O)c1)OCCc1ccccc1`: “inactive”; `O=C1NC(=O)/C(=C/c2ccc(-c3ccc(F)cc3O)o2)S1`: “inactive”; `CCOC(=O)C1=C(O)C(=O)N(Cc2ccccc2)C1`: “inactive”.

Turning to `C=CCc1cccc(/C=N/NC(=O)CN2CCN(Cc3ccccc3)CC2)c1O`, the Potency was 3.9 µM (active). Take `COC1(C2=NCCN2)COc2ccccc2O1` (stereo not drawn): the Potency result is “inactive”. As to `O=C(OCCN1CCOCC1)C1(c2ccccc2)CCCCC1`, the Potency entry is “inactive”. For `O=C1c2ccccc2C(=O)c2c(NCCc3ccc(O)cc3)ccc(NCCc3ccc(O)cc3)c21`, the Potency is 18.1 µM (active).

As for `Cn1c(=O)c(-c2c(Cl)cccc2Cl)cc2cnc(Nc3ccc(N4CCOCC4)cc3)nc21`, the Potency was 4.38 µM (active). As to `COc1ccc(/C=C2\COc3ccc(C)cc3C2=O)cc1O`, the Potency result was “inactive”.

For `N=c1ccn2c(n1)O[C@H]1C(O)[C@@H](CO)O[C@H]12` (stereo partly drawn), the Potency entry was “inactive”.

Take `CC(=O)N[C@@H](Cc1c[nH]c2ccccc12)C(=O)OCc1cc(C(F)(F)F)cc(C(F)(F)F)c1`: the Potency result was “inactive”.

Take `CCNC(=O)[C@H]1O[C@@H](n2cnc3c(N)nc(NCCc4ccc(CCC(=O)O)cc4)nc32)[C@H](O)C1O` (stereo partly drawn): the Potency entry was “inactive”. Regarding `Cc1ccc(S(=O)(=O)/C=C/C#N)cc1`, the Potency entry is “inactive”. Turning to `CC1(C)CCC2=C(O1)c1ccccc1C(=O)C2=O`, the Potency is 9.44 µM (active).
